In this assay the test system is NCI-H1688. Kind of assay: inhibition of cell viability relative to untreated control (fraction); higher = stronger growth inhibition, active = 0.5 or more. As to conditions: 30 µM; 24 h. The method in brief: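 Viability of NCI-H1688 small cell lung cancer cells was assessed with Cell Counting Kit-8 by absorbance at 450 nm, in triplicate, after a 24 h exposure to a natural compound library (TargetMol) at 30 µM at 37°C and 5% CO2. The cells had been seeded at 3 × 10^3 cells/well in 96-well plates 24 h before treatment. Inhibition of cell viability is reported as a fraction, derived from viability normalised against untreated cells.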
With `COc1cc(-c2oc3cc(O)cc(O)c3c(=O)c2O)ccc1O` [Isorhamnetin], the “inhibition of cell viability” value is -0.0139 (inactive).
As for `O=C(/C=C/c1ccc(O)c(O)c1)O[C@H](Cc1ccc(O)c(O)c1)C(=O)O` [Rosmarinic acid], the “inhibition of cell viability” value is 0.0726 (inactive).
On to `COc1cc2c(=O)c(-c3ccc(O)cc3)coc2cc1O[C@@H]1O[C@H](CO)[C@@H](O)[C@H](O)[C@H]1O` [Glycitin], for which the “inhibition of cell viability” value is 0.491 (inactive).
With `CC(C)=CCC[C@](C)(O[C@@H]1O[C@H](CO)[C@@H](O)[C@H](O)[C@H]1O)[C@H]1CC[C@]2(C)[C@@H]1[C@H](O)C[C@@H]1[C@@]3(C)CC[C@H](O)C(C)(C)[C@@H]3[C@@H](O[C@@H]3O[C@H](CO)[C@@H](O)[C@H](O)[C@H]3O)C[C@]12C` [Ginsenoside Rg1], the “inhibition of cell viability” value was -0.0362 (inactive).
Consider `C[C@]12CCC(=O)C=C1CC[C@@H]1[C@@H]2[C@@H](O)C[C@@]2(C)[C@H]1CC[C@]2(O)C(=O)CO` [Hydrocortisone], for which the “inhibition of cell viability” value is 0.0716 (inactive).
In the case of `CCC(C)C(NC(=O)CNC(=O)C(CCC(N)=O)NC(=O)C1CCCN1C(=O)C(CC(=O)O)NC(=O)C(CCCNC(=N)N)NC(=O)C(NC(=O)C(NC(=O)C(N)CCCNC(=N)N)C(C)C)C(C)C)C(=O)NC(CCCNC(=N)N)C(=O)NC(C)C(=O)NC(Cc1c[nH]c2ccccc12)C(=O)NC(C(=O)NC(C)C(=O)NC(Cc1c[nH]c2ccccc12)C(=O)NC(CCCNC(=N)N)C(=O)NC(CC(N)=O)C(=O)NC(CCCNC(=N)N)C(=O)O)C(C)C` (configuration not stated) [Lysozyme] it was 0.471 (inactive).
In the case of `NCCC[C@H](N)C(=O)O` [L-Ornithine], the “inhibition of cell viability” value is -0.0432 (inactive).

(Values after the supplement of paper PMC11634586.)
